This is a sample that favours compounds with a hit; in the whole collection about 3.6% have one here.
Rango-impB inh: qHTS Assay for Inhibitors of Rango (Ran-regulated importin-beta cargo) - Importin beta complex formation | Importin subunit beta-1 (Homo sapiens), Q14974 | Rango CFP/YFP FRET sensor + importin beta, 45 min | Potency, µM (series often up to 92.2 µM), without a hit: at the top dose inhibition of complex formation | 340,000 tested, 0.031% active | AID 540263, 2011; calls by dose curve;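 note: potency is the fitted concentration of half-maximal effect; 0% = DMSO wells and 100% = buffer wells lacking importin beta; nearly all actives have a fitted effect of over 15% in size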
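Inhibition scored from the CFP 486 nm/YFP 530 nm FRET ratio 45 min after adding 0.125 microM importin beta to 50 nM Rango biosensor preincubated 5 min with compound (room temperature, PBS with DTT, Tween-20, BSA). No-importin wells as positive control.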
PLK1 PBD inh: qHTS for Inhibitors of PLK1-PDB (polo-like kinase 1 - polo-box domain): Primary Screen. Serine/threonine-protein kinase PLK1 (Homo sapiens), P53350. Plk1 PBD binding of FITC phosphopeptide, fluorescence polarization. Potency, µM, inactives show max response, negative = inhibition, hits mostly inhibitors. 360,000 tested, 2.8% active. AID 720504, 2013; note: potency is the fitted concentration of half-maximal effect; series mostly up to about 57 µM; % is set by controls: 0 for no effect and ±100 for the full control effect; nearly all actives have a fitted effect of over 65% in size
Rango release inh: qHTS Assay for Inhibitors of RanGTP induced Rango (Ran-regulated importin-beta cargo) - Importin beta complex dissociation. Snurportin-1 (Homo sapiens) + GTP-binding nuclear protein Ran (Homo sapiens) + Importin …. Biochemical FRET Rango-importin beta, RanGTP-induced dissociation. Potency, µM (titrated, usually from 46.1 µM), for the others: at the top dose activity change, negative = inhibition. 340,000 tested, 0.071% active; calls by dose curve; note: potency is the fitted concentration of half-maximal effect; % of control where 0% means no effect; nearly all actives have a fitted effect of over 45% in size
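Rango FRET biosensor (snurportin-1 IBB flanked by N-terminal EYFP and C-terminal CFP10) at 0.1 uM, with 0.25 uM importin beta in PBS, 1mM DTT, 0.02% Tween-20, 0.1% BSA. 0.6 uM Ran, 2mM GTP and 0.2 uM RCC1 were then added for 45 min at room temperature. Inhibition read as loss of FRET rise.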
VDR inh: Inhibitors of the vitamin D receptor (VDR): qHTS; 400,000 tested, 0.93% active; Potency, µM, inactives show max response, negative = inhibition, actives largely listed as inhibitors; Vitamin D3 receptor (Homo sapiens), P11473; VDR-SRC2-3 peptide fluorescence polarization, 2 h; note: potency is the fitted concentration of half-maximal effect; % is set by controls: 0 for no effect and ±100 for the full control effect
Target sequence (P11473 whole entry, looked up): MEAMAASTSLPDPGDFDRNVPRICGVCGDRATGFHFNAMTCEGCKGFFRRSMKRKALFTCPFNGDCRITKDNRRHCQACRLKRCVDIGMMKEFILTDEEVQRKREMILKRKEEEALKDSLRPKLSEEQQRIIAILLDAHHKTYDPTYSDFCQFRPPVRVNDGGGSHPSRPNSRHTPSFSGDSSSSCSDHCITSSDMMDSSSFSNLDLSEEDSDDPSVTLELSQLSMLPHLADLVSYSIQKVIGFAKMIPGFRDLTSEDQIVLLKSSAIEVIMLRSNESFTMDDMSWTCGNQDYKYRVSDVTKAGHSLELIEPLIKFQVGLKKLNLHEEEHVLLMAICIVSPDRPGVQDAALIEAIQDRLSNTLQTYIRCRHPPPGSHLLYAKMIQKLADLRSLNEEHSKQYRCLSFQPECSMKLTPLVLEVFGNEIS
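VDR–SRC2-3 interaction, FP format. Cmpds 23 nl via pintool, brief spin, 2 h ambient incubation.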
GCN5L2 inh: qHTS Assay for Inhibitors of GCN5L2; Histone acetyltransferase KAT2A (Homo sapiens), Q92830; GCN5L2 HAT assay, ThioGlo1 CoA-SH fluorescence; Potency, µM (doses to about 58.9 µM), for inactives: at the top dose activity change, negative = inhibition, usual class: inhibitors; 390,000 tested, 0.21% active; note: potency is the fitted concentration of half-maximal effect; % is set by controls: 0 for no effect and ±100 for the full control effect
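Fluorescence readout, Ex340nm/Em540nm: ThioGlo1 (50uM final) reacts with free CoA thiol released as 20nM GCN5L2 acetylates H3(1-25) peptide (75uM) using acetyl-CoA (70uM). Compound and enzyme sat 15 min beforehand; 20 min room-temperature reaction.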
PI5P4K alpha inh: qHTS for Inhibitors of phosphatidylinositol 5-phosphate 4-kinase (PI5P4K); Phosphatidylinositol 5-phosphate 4-kinase type-2 alpha (Homo sapiens), P48426; PI5P4Kalpha enzyme, ADP-Glo luminescence, 60 min; hits give low values; max response, %; 330,000 tested, 1.2% active; active = max response of -50% or lower; inconclusive = between -30% and -50%; inactive = -30% or higher; note: value at the top dose of about 77 µM; % is set by controls: 0 for no effect and ±100 for the full control effect
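Controls without substrate or without enzyme flank wells where PI5P4Kalpha converts substrate using 5 microM ATP (final). Incubation lasts 60 minutes at room temperature; ADP formed is read by ADP-Glo luminescence.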
Numbers without * were called inactive; u = inconclusive; x = no result shown; ! = not active in a repeat; [ ] = dose if it differs, or a comment. Unless noted, calls come from the whole dose curve; as a rule, active = well fitted curve in the direction sought with a large enough effect; inconclusive = small, poorly fitted or top-dose-only effect, or another doubt; inactive = no such curve, though single readings can be large; an effect the other way counts as inactive or inconclusive.

SMILES	Rango-impB inh	PLK1 PBD inh	Rango release inh	VDR inh	GCN5L2 inh	PI5P4K alpha inh
Cn1c(=O)c(NCCc2ccccc2)c2c3c(cccc31)C(=O)c1ccccc1-2	u	3.8µM*	u	u	-29%	2
O=C(Oc1ccc(Br)cc1C(=S)N1CCOCC1)c1ccc(F)cc1	-1%	12µM*	20%	79µM*	u	-11
CC(C)(C)c1ccc(C(=O)NCC(c2cccnc2)N2CCc3ccccc3C2)cc1 (stereo not drawn)	x	x	x	16%	0%	x
O=C(NC(=S)NNC(=O)c1ccccc1[N+](=O)[O-])c1ccccc1	-3%	u	-1%	u	u	u
CC1CCCN(CCC(=O)c2ccccc2)C1 (stereo not drawn)	0%	13µM*	-8%	-2%	x	-1
COc1ccc2[nH]c3c(=O)n(CCCCC(=O)N4CCCC4)c(=S)[nH]c3c2c1	-4%	-10%	-14%	5%	0%	x
CC1(C)CCC(=O)c2ccccc21	3%	-7%	-6%	-18%	x	5
Cc1ccc(Cn2cc(C(=O)c3ccc4c(c3)OCO4)c(=O)c3cc(C)ccc32)cc1	x	x	x	9%	-7%	x
COc1ccc(-n2c(=O)c3c4c(sc3n(CC(=O)N3CCCCC3C)c2=O)CCC4)c(OC)c1 (stereo not drawn)	x	x	x	-14%	-6%	x
CCOC1=C/C(=C/c2c(N)n3nc(-c4ccccc4)sc3nc2=O)C=CC1=O	u	20%	u	26%	-9%	-83*
Cc1cc(C)c(NC(=O)CSc2ncc(S(=O)(=O)c3ccc(C(C)(C)C)cc3)c(=O)[nH]2)c(C)c1	x	x	x	-13%	-23%	x
O=C(CCC(=O)N(CC(=O)NC1CCCCC1)Cc1ccccc1)Nc1nccs1	3%	-3%	3%	-11%	0%	-10
O=C(O)c1ccc(Cl)c(S(=O)(=O)N(Cc2ccccc2)c2ccc(Cl)cc2)c1	3%	30µM*	-7%	-11%	-6%	-8
CC1CCc2c(sc(NC(=O)c3ccco3)c2C(=O)O)C1 (stereo not drawn)	u	-12%	-1%	-9%	-8%	-19
COC(=O)c1ccc2nc(-c3ccc(F)cc3)c(Cc3ccc(OC)cc3C)n2c1	x	-2%	x	x	x	6
COc1ccc(NC(=O)COc2ccc(-c3nn(C)c(=O)c4ccccc34)cc2)cc1	-1%	24µM*	1%	u	0%	-10
COc1ccc(/C=N/NC(=O)Nc2cccc3nsnc23)cc1	u	24µM*	u	u	-15%	4
CC(=O)c1ccc(N2CCN(C(=O)C3CCCN(S(=O)(=O)c4c(C)[nH]c(=O)[nH]c4=O)C3)CC2)cc1 (stereo not drawn)	5%	15µM*	7%	u	-3%	5
N#Cc1cccc(NC(=O)Cn2cnc(S(=O)(=O)N3CCOCC3)c2)c1	0%	9.5µM*	11%	u	-4%	-16
c1coc(CNc2nc[n+]3c4c2ncn4CC3)c1	x	x	x	-15%	x	x
Cc1cc(C)c(NC(=O)c2cc(S(=O)(=O)N3CCOCC3)ccc2F)c(C)c1	5%	11µM*	-6%	u	-4%	-24
O=[N+]([O-])c1cnc2ccccc2c1	6%	-14%	-9%	-4%	0%	2
CC1=C(C(=O)OCc2ccccc2)C(c2cccc3ccccc23)NC(=O)N1CCCC(=O)O (stereo not drawn)	-6%	-1%	-17%	-24%	-6%	-86*
C/C=C/c1ccc(OCC(=O)O)c(OC)c1	4%	-6%	20%	11%	-1%	-3
CN(C)c1ccc(N=Cc2ccco2)cc1	3%	-10%	6%	2µM*	-10%	x

Screening results deposited in PubChem BioAssay by National Center for Advancing Translational Sciences (NCATS).
